From PubChem BioAssay (Tox21)
Inconclusive results are not listed. A call without a number means that no potency is given here. Values without a mark were called inactive. Active and inactive are the calls of the source. Calls come from the whole dose curve; as a rule, active = well fitted cell-killing curve with a large enough effect in the repeat runs; inconclusive = weak or mixed curves, or effect the other way; inactive = no such curve, though single readings can be large or run the other way.

assay: qHTS assay to identify small molecule antagonists of the sonic hedgehog signaling (Shh) pathway - cell viability counter screen (AID 1259367); conditions: NIH/3T3 Gli1-Luc viability, CellTiter-Fluor, 24 h; series mostly up to 92.4 µM; note: nearly all actives have a fitted effect of over 55% in size
From the text: National Center for Advancing Translational Sciences [NCATS]
NIH Chemical Genomics Center [NCGC]
U.S. Environmental Protection Agency [EPA]
National Institutes of Environmental Health Sciences [NIEHS]
National Toxicology Program [NTP]
U.S. Food and Drug Administration [FDA]
The sonic hedgehog (Shh) pathway is essential for normal embryonic development. Dysregulation of the Shh pathway can cause severe developmental defects in organs. Therefore chemicals that interfere with the pathway are potential developmental toxicants. A cell line designated 3T3Gli1-Luc (DMB/OARSA/CFSAN/FDA, Laurel, MD), a NIH/3T3 derived clone containing stably integrated Gli1-Luc reporter is used to detect chemical interference of the Shh pathway, by changes in the expression of the firefly Luc gene under the control of the Gli1 transcriptional response element. This cell line was used to screen Tox21 libraries for identifying and prioritizing the potential developmental toxicants that interfere Shh pathway. Conditioned medium-stimulated mode was used to screen for chemicals inhibiting Shh signaling. The cytotoxicity of the compounds was tested in parallel by measuring the cell viability using CellTiter-Fluor assay system (Promega, Madison, WI) in the same wells.
Tox21 Assay Protocol Summary:
3T3 Gli1-Luc cells were dispensed at 2,000 per well in 5uL of culture medium into white solid bottom 1536-well plates (Greiner Bio-One, Monroe, NC) using a Multidrop Combi (Thermo Scientific, Waltham, MA) dispenser. The assay plates were incubated at 37 C and 5% CO2 for 4hr, and then 23nL of compounds dissolved in DMSO and positive control were transferred using a Pintool station (Wako, San Diego, CA). The compound transfer was followed by the addition of 1ul conditioned medium or assay buffer using two separate tips of Flying Reagent Dispenser (FRD, Aurora Discovery, San Diego, CA). The assay plates were incubated at 37C and 5% CO2 for 24hr. For viability read, after 23hr of compound treatment, 1uL of CellTiter-Fluor reagent (Promega Corporation, Madison, WI) was added to each well of the assay plates using Flying Reagent Dispenser (FRD, Aurora Discovery, San Diego, CA) and incubated the assay plates at 37C for 1hr. The fluorescence signal was quantified using a ViewLux plate reader (Perkin Elmer, Shelton, CT).
Potency is the fitted concentration of half-maximal effect.

| Compound | Potency | viability change, negative = cytotoxic |
| --- | --- | --- |
| O=C(O)c1ccccc1NCCc1ccccc1 | inactive | – |
| CCCC(=O)O[C@]1(C(=O)COC(=O)CC)CC[C@H]2[C@@H]3CCC4=CC(=O)CC[C@]4(C)[C@H]3[C@@H](O)C[C@@]21C | – | -1.17% [at 19 µM] |
| O=C1OCCN1/N=C/c1ccc([N+](=O)[O-])o1 | inactive | – |
| Fc1c(F)c(F)c(Br)c(F)c1F | inactive | – |
| CC(C)CCCCCCOC(=O)CCCCC(=O)OCCCCCCC(C)C | inactive | – |
| CCCOC(=O)c1ccc(N)cc1 | inactive | – |
| O=C(O)c1cccnc1C(=O)O | inactive | – |
| COCc1c(C(C)C)nc(C(C)C)c(/C=C/[C@@H](O)C[C@@H](O)CC(=O)O)c1-c1ccc(F)cc1 | inactive | – |
| O=C(N/N=C/c1ccc([N+](=O)[O-])o1)c1ccc(O)cc1 | 18.8 µM (active) | – |
| CCCCC/C(=C\c1ccccc1)CO | inactive | – |
| CCCCCCCC/C=C\CCCCCCCC(=O)OC(CO)CO | inactive | – |
| CN(C)CCOC1=Cc2ccccc2Sc2ccc(Cl)cc21 | inactive | – |
| CCc1cccc(N(C)C(N)=Nc2cccc3ccccc23)c1 | inactive | – |
| OCC1CC=CCC1 (stereo not given) | inactive | – |
| Cc1cc(C(=C2C=CC(=Nc3ccc(S(=O)(=O)O)cc3S(=O)(=O)O)C=C2)c2ccc(Nc3ccc(S(=O)(=O)O)cc3)cc2)ccc1N | inactive | – |
| COc1cc2[nH]c(=O)[nH]c(=O)c2cc1OC | inactive | – |
| CCCOCCOCCO | inactive | – |
| CC(C)(C)C(=O)C(Oc1ccc(Cl)cc1)n1ccnc1 (stereo not given) | inactive | – |
| O=C(O)Cc1ccc(-c2ccccc2)cc1 | inactive | – |
| O=C(c1ccc(O)cc1)c1ccc(Cl)cc1 | inactive | – |

| Compound | Potency | viability change, negative = cytotoxic |
| --- | --- | --- |
| C1COCO1 | inactive | – |
| CCC(C(=O)OCCOCCN(CC)CC)c1ccccc1 (stereo not given) | inactive | – |
| CCC(C)(O)CCC=C(C)C (stereo not given) | inactive | – |
| OC(CCCN1CCCCC1)(c1ccccc1)c1ccccc1 | inactive | – |
| Cc1cc(S(=O)(=O)O)ccc1N=Nc1c(O)ccc2ccccc12 | 27.3 µM (active) | – |
| CC(C)CCCC(=O)O | inactive | – |
| CSc1ccc(Oc2ccc(S(N)(=O)=O)cc2CN(C)C)cc1C | inactive | – |
| [O]=[Bi] | – | -5.4% [at 8.39 µM] |
| OC/C(Br)=C(\Br)CO | inactive | – |
| C[N+](C)(C)CCOC(N)=O | inactive | – |
| CC(C)(CCl)c1ccccc1 | inactive | – |
| NC(=O)Nc1ccc(Cl)c(Cl)c1 | inactive | – |
| C[Si]1(C)O[Si](C)(C)O[Si](C)(C)O1 | inactive | – |
| Cc1nc2ccccn2c(=O)c1CCN1CCC(C(=O)c2ccc(F)cc2)CC1 | inactive | – |
| COc1ccc(CCC(=O)c2c(O)cc(O[C@@H]3O[C@H](CO)[C@@H](O)[C@H](O)[C@H]3O[C@@H]3O[C@@H](C)[C@H](O)[C@@H](O)[C@H]3O)cc2O)cc1O | inactive | – |
| CCCCCCCCCOC(C)=O | inactive | – |
| O=C(N[C@@H](c1ccccc1)[C@@H]1CCCCN1)c1cccc(C(F)(F)F)c1Cl | 54.5 µM (active) | – |
| O=C(O)c1cccc(O)c1 | inactive | – |
| CCOC(=O)c1ccccc1C | inactive | – |
| NC(=O)N(O)[C@@H]1C=C[C@H](Oc2cccc(Oc3ccc(F)cc3)c2)C1 | inactive | – |
